From PubChem BioAssay
Mcl1-Noxa inh: disrupts binding of human Mcl-1 to Noxa peptide. Q07820. TR-FRET Mcl-1/Noxa peptide binding, 2 h. inhibition, % at 21.7 µM. 220,000 compounds, 1.5% hits. AID 1022;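 active means compounds that cut the protein-peptide binding signal by more than 50% relative to plate controls in a single-dose test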;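 further: His-tagged Mcl-1 with rhodamine Noxa BH3 peptide and terbium anti-His antibody; 0% = Mcl-1 plus Noxa peptide wells and 100% = peptide-only wells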
Target sequence (Q07820 whole entry, looked up): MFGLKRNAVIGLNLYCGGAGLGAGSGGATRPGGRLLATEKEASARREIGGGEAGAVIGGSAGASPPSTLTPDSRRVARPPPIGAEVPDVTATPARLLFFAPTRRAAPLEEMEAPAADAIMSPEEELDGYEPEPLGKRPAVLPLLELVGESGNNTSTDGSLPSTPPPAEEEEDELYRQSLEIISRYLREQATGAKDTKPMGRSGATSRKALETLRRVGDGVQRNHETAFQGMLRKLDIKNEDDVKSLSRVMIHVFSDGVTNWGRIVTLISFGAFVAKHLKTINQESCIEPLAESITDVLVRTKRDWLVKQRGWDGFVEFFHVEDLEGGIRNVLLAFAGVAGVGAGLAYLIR
Mcl-1 Bim block: human Bim-Mcl-1 interaction inhibition | Bead-based flow cytometry, Bim peptide-Mcl-1 binding | 190,000 compounds, 0.1% hits | inhibition, % at 10 µM; in the data active means inhibition above about 40%;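 further: 0% = no compound tracer wells and 100% = peptide blocker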
Mcl1-Bid inh: Mcl-1/Bid interaction inhibition | inhibition, % at 21.7 µM | AID 1021 | 220,000 compounds, 0.97% hits | TR-FRET Mcl-1/Bid-Dy647 peptide binding, 1536-well | Q07820;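 active means compounds that cut the binding signal by more than half at the single screening dose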;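 further: His-tagged Mcl-1 with europium anti-His antibody binding Bid BH3 peptide; 0% = Mcl-1 plus peptide wells and 100% = peptide-only wells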
MCL1-BIM inh: disrupts human MCL1 binding to BIM-BH3 peptide; Q07820; GST-MCL1 / FITC-Bim-BH3 fluorescence polarization; inhibition, % at 10.9 µM; 320,000 compounds, 0.68% hits;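 active means inhibition above the mean inhibition of all tested compounds plus 3 SD, set per campaign, cut at about 40% in these data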;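 further: 0% = DMSO wells and 100% = unlabeled Bim-BH3 peptide control; higher means more loss of mP so more displacement of Bim peptide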
TNF necrop inh: TNF-alpha cell death inhibition in Jurkat FADD-/- cells | 220,000 compounds, 0.068% hits | Jurkat FADD-/- TNF necroptosis rescue, ATP luminescence, 24 h; 0 = TNF only, 100 = no-TNF cells | activation (protection from cell death), % at 10 µM;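 active means activation, meaning protection from cell death, of at least 50% relative to plate controls; inactive means activation below 50%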;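 further: necroptosis triggered by 40 ng/mL TNF-alpha added together with compound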
L929 necroptosis: blocks zVAD induced death of L929 cells; AID 1377; viability rescue, % at 10 µM; L929 zVAD necroptosis rescue, ATP luminescence, 24 h; with zVAD 60 µM; 220,000 compounds, 0.38% hits;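 active means activation, scaled between plate controls, above about 75%, limit read from the data; inactive means activation under that limit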;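 further: 0% = zVAD with DMSO and 100% = DMSO alone without zVAD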
zVAD death conf: confirmed blocker of zVAD induced death in L929 cells; shares compounds with L929 necroptosis; L929 zVAD-induced necroptosis rescue, ATP luminescence, 24 h; activation (protection from necroptosis), % at 10 µM; 760 compounds, 16% hits; AID 463117;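 active means mean protection from necroptosis of at least 50% over duplicate tests; inactive means mean protection below 50%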;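 further: 0% = cells with zVAD alone and 100% = vehicle cells without zVAD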
Starred values were filed as active, the others as inactive; nt = no result given. Shown are actives, neighbours in structure and some others; about 2.4% of the full set was active somewhere.

SMILES	Mcl1-Noxa inh	Mcl-1 Bim block	Mcl1-Bid inh	MCL1-BIM inh	TNF necrop inh	L929 necroptosis	zVAD death conf
COC(=O)c1cn(-c2ccccc2)c(C)c1C(=O)OC	7	-3	-5	-2	-2	0	nt
C(=N\Nc1nc2ccccc2s1)/c1cccs1	20	8	4	6	10	82*	10
Cc1[nH]c2ccccc2c1/C=N/Nc1ccccn1	18	-1	-47	nt	35	79*	85*
C=CCN(CC=C)C(=S)NC(=O)Cc1cccc2ccccc12	62*	0	-50	12	-3	-3	nt
O=C(O)c1ccc(N2CCCCC2)cc1	8	0	-8	3	0	3	nt
Oc1ccc(-c2csc(Nc3ncccn3)n2)c(O)c1	72*	-2	41	5	9	81*	48
N#CC(C#N)=C1C(=O)N(CCN2CCCCC2)c2ccccc21	12	nt	-75	13	-28	90*	35
CC(C)Oc1ccc(C(=O)N2CCN(C(=O)c3ccco3)CC2)cc1	nt	nt	nt	-14	nt	nt	nt
O=C(Nc1nc(-c2cccc3ccccc23)cs1)c1ccc2c(c1)S(=O)(=O)c1ccccc1C2=O	62*	0	28	3	1	0	nt
Brc1ccc(C2=CC(c3ccco3)n3nnnc3N2)cc1 (stereo not given)	10	nt	-15	-65	0	0	nt
CC(OC(=O)Cn1[nH]c(=O)c2ccccc2c1=O)C(=O)Nc1ccccc1[N+](=O)[O-] (stereo not given)	nt	nt	nt	6	nt	nt	nt
CC1(C)CC(=O)C2=C(C1)N(c1cccc(O)c1)C1=C(C2)C(=O)CC(C)(C)C1	20	-2	-26	74*	-18	0	nt
N#CC(c1ccccn1)c1ncc(C(F)(F)F)cc1Cl (stereo not given)	0	-2	-21	10	0	1	nt
O=C(Nc1ccc2nc3ccccc3nc2c1)c1ccc(Br)cc1	45	0	13	24	3	1	nt
COc1cc(OC)c(C2=NOC(C(=O)N3CCN(C(=O)c4ccco4)CC3)C2)cc1Cl (stereo not given)	3	1	-26	-1	1	83*	1
Cc1cn(-c2cc(C(=O)Nc3ccc(C)c(NC(=O)N4CCNC4=O)c3)cc(C(F)(F)F)c2)cn1	-82	nt	23	0	1	79*	51*
COc1ccc(N=Cc2c(O)[nH]c3ccccc23)cc1	3	-1	-33	0	-2	77*	76*
Oc1ccccc1N=Cc1sc2ccccc2c1Cl	8	-3	-28	-4	5	86*	3
CC(OC(=O)c1ccc2c(c1)OCCO2)C(=O)NC1CCCCC1C (stereo not given)	nt	nt	nt	0	nt	nt	nt
Cc1ccnc(NC(c2ccsc2)c2ccc3ccc(C)nc3c2O)c1 (stereo not given)	40	2	36	6	0	0	nt
CCc1noc(C)c1C(=O)OCC(=O)NCc1ccccc1OC	nt	nt	nt	0	nt	nt	nt
O=c1c(Cl)c(Cl)cnn1Cc1ccc(F)cc1	-6	19	-2	9	-6	55	nt
Cc1ccsc1C(=O)NCCc1c[nH]c2ccccc12	nt	nt	nt	4	nt	nt	nt
COc1ccc(-c2nnc(Nc3nc4c(OC)cccc4s3)o2)c(OC)c1	-6	-1	-74	8	1	8	nt
CCC(=O)Nc1ccc(NCc2cccs2)cc1	nt	nt	nt	1	nt	nt	nt
SMILES	Mcl1-Noxa inh	Mcl-1 Bim block	Mcl1-Bid inh	MCL1-BIM inh	TNF necrop inh	L929 necroptosis	zVAD death conf
N#CCOc1ccc2oc(-c3ccco3)cc(=O)c2c1	3	-3	-16	-2	-2	76*	1
COc1cc(/C=N\Nc2nc3ccccc3[nH]2)cc(OC)c1OC	9	0	-71	4	15	81*	48
CCCC(=O)Nc1nc2ccc3nc(C)sc3c2s1	10	0	-21	1	5	91*	0
Cc1nc2ccccc2nc(C)c1=NOCc1ccc(C#N)cc1	1	-5	-18	-7	3	0	nt
CC(=O)c1sc(NC(=O)c2ccc(C(C)(C)C)cc2)nc1C	-8	-2	-36	-6	3	75*	1
Cc1ccc(/C=N\Nc2nc3ccc(Cl)cc3[nH]2)o1	0	0	-93	5	9	86*	78*
Cc1ccc2[nH]c3c(c2c1)CCC3=O	2	-1	3	2	-3	0	nt
